Where “and” joins values, the source holds several entries; their conditions need not be identical. Equal entries are not always repeated. Results filed as inconclusive are left out. Calls of active or inactive are those of the source. The calls were made as follows, unless noted: active = hit-call score of the fitted dose curve at least 0.9, where 1 is the maximum; inactive = score below 0.9.

Read-out in experiment [1]: Monokine induced gamma interferon (MIG), CXCL9 (gene 4283)
The experiment in a line: BSK_KF3CT_MIG: BioMAP Diversity Plus: KF3CT Assay for Monokine induced gamma interferon (MIG) Biomarker Activity (AID 2284248). The following applies: primary human keratinocytes with fibroblasts. Summed up:
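KF3CT system: keratinocyte/fibroblast co-culture, 24 h post-dose, MIG by ELISA; activity vs DMSO, positive fitting direction.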

Read-out in experiment [2]: Interferon-inducible T-cell alpha chemoattractant (ITAC), CXCL11 (gene 6373)
The experiment in a line: BSK_hDFCGF_ITAC: BioMAP Diversity Plus: hDFCGF Assay for Interferon-inducible T-cell alpha chemoattractant (ITAC) Biomarker Activity (AID 2284251). The following applies: primary human foreskin fibroblasts. Summed up: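 Measured by ELISA, the chemokine level serves as the endpoint in human skin fibroblast primary cultures 24 h after compound addition. Increases relative to DMSO-treated wells define activity.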

Read-out in experiment [3]: Plasminogen activator inhibitor-1 (PAI1), SERPINE1 (gene 5054)
As to the kind of experiment: BSK_KF3CT_PAI1: BioMAP Diversity Plus: KF3CT Assay for Plasminogen activator inhibitor-1 (PAI1) Biomarker Activity (AID 2284252). The following applies: primary human keratinocytes with fibroblasts. In a few lines:
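Keratinocyte + dermal fibroblast co-culture (human primary); 24 h post-dose; PAI-1 by ELISA; gain-of-signal fit vs DMSO control.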

Read-out in experiment [4]: Intercellular Adhesion Molecule 1 (ICAM1), ICAM1 (gene 3383)
As to the kind of experiment: BSK_BE3C_ICAM1: BioMAP Diversity Plus: BE3C Assay for Intercellular Adhesion Molecule 1 (ICAM1) Biomarker Activity (AID 2284278).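 As to outcome: cell-surface ICAM-1 protein level quantified by ELISA.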 The following applies: primary human bronchial epithelial cells. Summed up: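 ELISA read-out of ICAM-1 on human lung bronchial epithelial primary cells, 24 h post-dosing; positive-direction curve fit, DMSO = baseline. SRB total-protein staining of parallel cultures flagged overt cytotoxicity.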

Read-out in experiment [5]: Interferon-inducible T-cell alpha chemoattractant (ITAC), CXCL11 (gene 6373)
The experiment in a line: BSK_BE3C_ITAC: BioMAP Diversity Plus: BE3C Assay for Interferon-inducible T-cell alpha chemoattractant (ITAC) Biomarker Activity (AID 2284279). The following applies: primary human bronchial epithelial cells. In a few lines:
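ELISA read-out of I-TAC after 24 h chemical dosing of human lung primary bronchial epithelial cells; gain-of-signal fit vs DMSO baseline. Parallel SRB total-protein staining (0.1% SRB, 10% TCA fixation, 560 nm) assessed cytotoxicity.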

Read-out in experiment [6]: Interleukin-8 (IL8), CXCL8 (gene 3576)
The experiment in a line: BSK_BE3C_IL8: BioMAP Diversity Plus: BE3C Assay for Interleukin-8 (IL8) Biomarker Activity (AID 2284280). The following applies: primary human bronchial epithelial cells. Summed up: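 Dose human bronchial epithelial cells with chemical; incubate 24 h; quantify IL-8 by ELISA; fit response upward versus DMSO controls.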

Read-out in experiment [7]: Epidermal growth factor receptor (EGFR), EGFR (gene 1956)
As to the kind of experiment: BSK_BE3C_EGFR: BioMAP Diversity Plus: BE3C Assay for Epidermal growth factor receptor (EGFR) Biomarker Activity (AID 2284281). The following applies: primary human bronchial epithelial cells. Summed up: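 ELISA read-out of EGFR levels on human bronchial epithelial primary cells collected 24 h post-dosing. DMSO served as negative control and baseline for gain-of-signal fitting.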

Read-out in experiment [8]: Matrix Metallopeptidase 9 (MMP9), MMP9 (gene 4318)
As to the kind of experiment: BSK_BE3C_MMP9: BioMAP Diversity Plus: BE3C Assay for Matrix Metallopeptidase 9 (MMP9) Biomarker Activity (AID 2284283). The following applies: primary human bronchial epithelial cells. In a few lines:
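BE3C, human bronchial epithelial primary cells; 24 h post-dose; MMP-9 by ELISA; positive fit vs DMSO; SRB (0.1%, TCA-fixed, 560 nm) parallel cytotox.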

Read-out in experiment [9]: Plasminogen activator inhibitor-1 (PAI1), SERPINE1 (gene 5054)
The experiment in a line: BSK_CASM3C_PAI1: BioMAP Diversity Plus: CASM3C Assay for Plasminogen activator inhibitor-1 (PAI1) Biomarker Activity (AID 2284284).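 Also: PAI-1 protein level measured by ELISA 24 h after dosing.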 The following applies: primary human coronary artery smooth muscle cells.

Read-out in experiment [10]: Monocyte Chemoattractant Protein-1 (MCP1), CCL2 (gene 6347)
The experiment in a line: BSK_hDFCGF_MCP1: BioMAP Diversity Plus: hDFCGF Assay for Monocyte Chemoattractant Protein-1 (MCP1) Biomarker Activity (AID 2284285). The following applies: primary human foreskin fibroblasts. Summed up: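 MCP-1 ELISA readout was taken 24 hours after dosing primary human dermal fibroblasts in the hDFCGF system, with DMSO as baseline. Parallel sulforhodamine B staining of total protein tracked overt cytotoxicity.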

Read-out in experiment [11]: Intercellular Adhesion Molecule 1 (ICAM1), ICAM1 (gene 3383)
The experiment in a line: BSK_hDFCGF_ICAM1: BioMAP Diversity Plus: hDFCGF Assay for Intercellular Adhesion Molecule 1 (ICAM1) Biomarker Activity (AID 2284287). The following applies: primary human foreskin fibroblasts. Summed up:
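ICAM-1 ELISA readout 24 h after dosing, DMSO as baseline, in human dermal foreskin fibroblast cultures. Cytotoxicity checked in parallel wells by SRB staining (0.1% SRB, 10% TCA fixation, 560 nm).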

Read-out in experiment [12]: TIMP metallopeptidase inhibitor 2 (TIMP2), TIMP2 (gene 7077)
As to the kind of experiment: BSK_hDFCGF_TIMP2: BioMAP Diversity Plus: hDFCGF Assay for TIMP metallopeptidase inhibitor 2 (TIMP2) Biomarker Activity (AID 2284289). The following applies: primary human foreskin fibroblasts. In a few lines:
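Primary human foreskin fibroblasts in the hDFCGF system, dosed for 24 h; TIMP-2 level measured by ELISA, fitted in the positive direction against DMSO; cytotoxicity checked in parallel by sulforhodamine B total protein staining.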

Read-out in experiment [13]: Thrombomodulin, THBD (gene 7056)
The experiment in a line: BSK_LPS_Thrombomodulin: BioMAP Diversity Plus: LPS Assay for Thrombomodulin Biomarker Activity (AID 2284296). The following applies: primary human HUVEC with PBMC. In a few lines: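 Thrombomodulin on the surface of LPS-activated endothelial/PBMC co-cultures was quantified by ELISA at 24 hours post-dosing, with DMSO as baseline. Parallel SRB total-protein staining flagged overt cytotoxicity.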

Read-out in a further experiment: CD69, CD69 (gene 969)
The experiment in a line: BSK_LPS_CD69: BioMAP Diversity Plus: LPS Assay for CD69 Biomarker Activity (AID 2284303). The following applies: primary human HUVEC with PBMC. Summed up:
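CD69 surface levels were read by ELISA after 24 h chemical treatment of an LPS-stimulated HUVEC plus PBMC co-culture; positive-direction fit against DMSO vehicle.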

Experiment [14] can be described thus: CCTE_Deisenroth_5AR_NBTE_acceptor: CCTE's 5alpha-reductase NanoBRET Target Engagement Assay - Autofluorescence Screen, Deisenroth Lab (AID 2284321).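 Also: compound fluorescence in the acceptor channel under 460 nm excitation flags autofluorescence artifacts.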 The following applies: actives raise or lower the signal. Summed up:
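Acceptor fluorescence intensity was read as an artifact-detection endpoint. Test chemicals at an assumed nominal 100 uM were excited at 460 nm across three independent runs. Activity was fitted bidirectionally against DMSO.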
(BRET reads energy transfer from a luciferase to a nearby fluorophore.)

The target in experiment [15] is human Peripheral-type Benzodiazepine Receptor (PBR), TSPO (gene 706) (UniProt P30536). As to the kind of experiment: NVS_MP_hPBR: NovaScreen (NVS) Membrane Protein Assay for human Peripheral-type Benzodiazepine Receptor (PBR) (AID 2283331; active = hit-call score of the fitted dose curve at least 0.9, where 1 is the maximum;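 also: hits reduce radioligand binding relative to DMSO baseline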). Summed up: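 Cell-free radioligand displacement, human colonic membranes, 1 h exposure. Filter radiodetection read-out. Single-concentration duplicates (25 uM), then concentration-response for actives; DMSO negative control.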

Experiment [16] addresses rat Peripheral-type Benzodiazepine Receptor (PBR), Tspo (gene 24230) (UniProt P16257). The experiment in a line: NVS_MP_rPBR: NovaScreen (NVS) Membrane Protein Assay for rat Peripheral-type Benzodiazepine Receptor (PBR) (AID 2283335; active = hit-call score of the fitted dose curve at least 0.9, where 1 is the maximum). Summed up: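 Single-concentration duplicate screening at 25 uM preceded concentration-series retesting of actives. Binding of a specific radioligand to rat kidney membrane PBR was read by filtration radiodetection after 1 h, with plate-wise positive and negative controls.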

Experiment [17] addresses human Caspase 5 (CASP5), CASP5 (gene 838) (UniProt P51878). As to the kind of experiment: NVS_ENZ_hCASP5: NovaScreen (NVS) Enzymatic Assay for human Caspase 5 (CASP5) (AID 2283137; active = hit-call score of the fitted dose curve at least 0.9, where 1 is the maximum). Summed up: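 Fluorescent substrate readout of CASP5 activity (loss-of-signal), measured 2 h post-dose. Protein expressed in E. coli. Primary screen duplicate at 25 uM; actives meeting threshold (e.g., 30% inhibition) rerun singleton, max 50 uM.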

Experiment [18] concerns the target human Thromboxane A2 Receptor (TXA2), TBXA2R (gene 6915) (UniProt P21731). The experiment in a line: NVS_GPCR_hTXA2: NovaScreen (NVS) G Protein-Coupled Receptor Assay for human Thromboxane A2 Receptor (TXA2) (AID 2283282; active = hit-call score of the fitted dose curve at least 0.9, where 1 is the maximum;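 also: actives reduce bound radioligand signal relative to DMSO baseline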). In a few lines: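 Human platelet-derived receptor preparation incubated with test chemical and radiolabelled ligand for 1 hour, cell-free. Bound label was separated by filtration and counted; displacement relative to DMSO controls gave activity, screened at 25 uM, then titrated.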

The target of experiment [19] is human Retinoic Acid Receptor beta (RARb), RARB (gene 5915) (UniProt P10826). As to the kind of experiment: ATG_RARb_TRANS: Attagene TRANS-FACTORIAL HepG2 Assay for human Retinoic Acid Receptor beta (AID 2283004; active = hit-call score of the fitted dose curve at least 0.9, where 1 is the maximum). Summed up: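 Transient transfection of HepG2 with multiple reporter units → chemical dosing, 24 h → total RNA isolation → RT with oligo(dT) → reporter-specific PCR, 6-FAM primer extension, HpaI digest → capillary electrophoresis. Positive direction vs DMSO control.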
Sequence of human Retinoic Acid Receptor beta (RARb), RARB (gene 5915) (P10826 whole entry, looked up): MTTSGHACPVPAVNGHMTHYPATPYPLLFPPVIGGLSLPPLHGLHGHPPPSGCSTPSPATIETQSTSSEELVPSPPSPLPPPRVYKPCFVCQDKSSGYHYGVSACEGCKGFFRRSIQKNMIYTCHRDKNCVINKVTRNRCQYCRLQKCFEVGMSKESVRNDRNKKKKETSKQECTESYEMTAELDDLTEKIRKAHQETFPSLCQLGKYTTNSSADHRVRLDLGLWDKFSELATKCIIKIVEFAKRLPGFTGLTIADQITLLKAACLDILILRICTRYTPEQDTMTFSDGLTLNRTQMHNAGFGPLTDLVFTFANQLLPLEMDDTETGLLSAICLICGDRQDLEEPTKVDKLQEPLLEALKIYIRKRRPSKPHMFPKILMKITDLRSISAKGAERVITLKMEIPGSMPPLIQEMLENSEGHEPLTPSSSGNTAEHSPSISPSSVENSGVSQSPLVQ

Sequence of human Peripheral-type Benzodiazepine Receptor (PBR), TSPO (gene 706) (P30536 whole entry, looked up): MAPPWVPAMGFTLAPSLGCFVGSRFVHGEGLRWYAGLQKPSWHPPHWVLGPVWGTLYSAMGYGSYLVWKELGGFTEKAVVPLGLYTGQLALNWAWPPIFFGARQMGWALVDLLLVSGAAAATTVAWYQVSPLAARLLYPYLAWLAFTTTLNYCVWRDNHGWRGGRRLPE
Sequence of human Caspase 5 (CASP5), CASP5 (gene 838) (P51878 whole entry, looked up): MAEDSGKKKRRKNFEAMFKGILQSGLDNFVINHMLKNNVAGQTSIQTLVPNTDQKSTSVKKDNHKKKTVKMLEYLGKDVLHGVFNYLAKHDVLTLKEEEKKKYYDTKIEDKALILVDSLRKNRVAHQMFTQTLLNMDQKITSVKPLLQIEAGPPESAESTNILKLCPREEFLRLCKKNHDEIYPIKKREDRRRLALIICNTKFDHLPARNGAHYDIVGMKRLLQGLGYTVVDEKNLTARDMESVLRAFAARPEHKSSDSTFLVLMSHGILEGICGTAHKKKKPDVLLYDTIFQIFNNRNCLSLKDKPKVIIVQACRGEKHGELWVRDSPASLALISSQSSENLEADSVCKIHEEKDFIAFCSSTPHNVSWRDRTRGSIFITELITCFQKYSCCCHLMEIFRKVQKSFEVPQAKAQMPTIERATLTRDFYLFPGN
Sequence of rat Peripheral-type Benzodiazepine Receptor (PBR), Tspo (gene 24230) (P16257 whole entry, looked up): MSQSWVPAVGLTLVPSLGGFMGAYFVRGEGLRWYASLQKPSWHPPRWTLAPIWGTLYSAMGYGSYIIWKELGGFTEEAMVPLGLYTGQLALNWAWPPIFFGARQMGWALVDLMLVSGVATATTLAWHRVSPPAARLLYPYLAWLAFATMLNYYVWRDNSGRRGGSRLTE
Sequence of human Thromboxane A2 Receptor (TXA2), TBXA2R (gene 6915) (P21731 whole entry, looked up): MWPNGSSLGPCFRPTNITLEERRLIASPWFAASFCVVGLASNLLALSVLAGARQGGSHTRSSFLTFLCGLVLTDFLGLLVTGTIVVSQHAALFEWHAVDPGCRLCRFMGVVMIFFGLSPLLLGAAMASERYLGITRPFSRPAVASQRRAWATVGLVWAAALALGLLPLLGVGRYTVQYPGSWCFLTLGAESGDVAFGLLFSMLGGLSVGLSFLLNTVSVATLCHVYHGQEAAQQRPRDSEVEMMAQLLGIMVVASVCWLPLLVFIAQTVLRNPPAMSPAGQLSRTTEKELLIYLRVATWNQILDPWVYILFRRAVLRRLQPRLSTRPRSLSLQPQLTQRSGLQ

Regarding `COc1ccc(CO)cc1`, the result in experiment [1], in [2], in [3], in experiment [4], in [5] and in [6] was inactive. For the same molecule, the result in experiment [7], in experiment [8], in experiment [9], in [10], in [11] and in experiment [12] was inactive. Also, the outcome in experiment [13] was “inactive”; in the experiment with CD69, CD69 (gene 969), “inactive”.

Consider `CC(C)c1ccc(O)cc1`, for which, in experiment [14], the molecule was classed as inactive.

On to `CC(C)COP(=O)(OCC(C)C)OCC(C)C`, for which the results for the AC50 in experiment [15] and in experiment [16] were 25 µM (active) and 19.2 µM (active), respectively.

Consider `CC1OC(C)OC(C)O1` (stereo not given), for which the molecule was called inactive in experiment [17] and in experiment [18].

In the case of `O=c1[nH]c(Cl)c(Cl)cc1Cl`, in experiment [18], the AC50 was 0.631 µM (active).

On to `CCC1CCC(=O)O1` (stereo not given), for which, in experiment [19], the result was inactive.

Turning to `O=C1C=CC(=O)C=C1`, the AC50 in [17] is 28.9 µM (active).

Regarding `CCOP(=O)(OCC)OCC`, in experiment [19], the molecule was classed as inactive.

Consider `CCCCCCCCCCCCCCCC[N+](C)(C)C`, for which the AC50 in [15] was 12.3 µM (active).

Turning to `CCCOC(=O)c1ccccc1C(=O)OCCC`, in experiment [16], the outcome was inactive.

As to `CC(=O)c1cc2c(cc1C)C(C)(C)C(C)CC2(C)C` (stereo not given), the outcome in experiment [14] was inactive.

For `Oc1ccc(C2(c3ccc(O)cc3)c3ccccc3-c3ccccc32)cc1`, the AC50 in experiment [1] was 7.47 µM (active) and 7.4 µM (active); in experiment [2], 1.8 µM (active) and 1.21 µM (active); in experiment [3], 5.43 µM (active); in [4], 7.57 µM (active) and 7.24 µM (active); in experiment [5], 5.43 µM (active) and 5.42 µM (active); in experiment [6] it was 6.88 µM (active) and 5.35 µM (active). In addition, the AC50 was 383 nM (active) and 5.33 µM (active) in experiment [8]; 20 µM (active) in experiment [9]; 3.59 µM (active) and 2.48 µM (active) in experiment [10]; 3.15 µM (active) and 2.69 µM (active) in experiment [11]; 1.41 µM (active) and 1.34 µM (active) in experiment [12]; 5.13 µM (active) and 5.21 µM (active) in experiment [13]. For the same molecule, the half-maximal activity concentration (AC50) in the experiment with CD69, CD69 (gene 969) was 14.3 µM (active) and 13.1 µM (active). Besides, the result in [7] was inactive.

A word on the AC50: it is the concentration giving half of the maximal activity seen.
